These results are taken from PubChem BioAssay AID493168 (National Center for Advancing Translational Sciences (NCATS), 2011).

Molecules are shown by their SMILES. Results filed as inconclusive are left out. Entries that show only a call come without a potency. Active and inactive are the calls of the source. Calls follow the shape of the dose curve; as a rule, active = well fitted inhibition curve with a large enough effect; inconclusive = small, poorly fitted or top-dose-only effect, or effect the other way; inactive = flat fitted curve, though single readings scatter.
Potency is read from the fitted curve at half-maximal effect.

The assay deals with Ubiquitin carboxyl-terminal hydrolase 2 (Homo sapiens) (UniProt O75604). As to the kind of experiment: Confirmation Assay for Inhibitors of Ubiquitin-specific Protease USP2a Using CHOP2 as the Reporter. Also: nearly all actives have a fitted effect of over 55% in size. Conditions: USP2 core, Ub-CHOP2 coupled reporter fluorescence; series mostly up to 38.3 µM. Put shortly: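 USP2 core (10 nM final) was preincubated with compound for 30 min at RT in Tris-HCl pH 8.0, CaCl2, beta-mercaptoethanol, CHAPS. Ub-CHOP2 and reporter substrate (25 nM final each) were added, and fluorescence (Ex 485/Em 531 nm) was read after 60 min.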
Chain of Ubiquitin carboxyl-terminal hydrolase 2 (Homo sapiens) (O75604 whole entry, looked up): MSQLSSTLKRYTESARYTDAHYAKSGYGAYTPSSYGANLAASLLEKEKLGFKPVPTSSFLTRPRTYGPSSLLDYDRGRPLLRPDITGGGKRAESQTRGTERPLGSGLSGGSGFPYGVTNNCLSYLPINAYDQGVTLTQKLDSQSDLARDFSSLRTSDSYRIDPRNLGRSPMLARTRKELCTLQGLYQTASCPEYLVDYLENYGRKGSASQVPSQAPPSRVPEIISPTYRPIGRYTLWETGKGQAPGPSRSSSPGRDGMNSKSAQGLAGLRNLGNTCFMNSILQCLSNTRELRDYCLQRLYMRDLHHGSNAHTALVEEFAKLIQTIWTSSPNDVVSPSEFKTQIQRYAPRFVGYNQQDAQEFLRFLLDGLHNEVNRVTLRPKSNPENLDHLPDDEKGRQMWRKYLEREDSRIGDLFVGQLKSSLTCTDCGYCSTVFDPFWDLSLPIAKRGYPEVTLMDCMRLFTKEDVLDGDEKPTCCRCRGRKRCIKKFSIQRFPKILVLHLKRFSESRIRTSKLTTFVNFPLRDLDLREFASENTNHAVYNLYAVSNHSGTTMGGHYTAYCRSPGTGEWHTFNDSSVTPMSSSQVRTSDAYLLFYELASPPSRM
On to `Cc1ccc(C2=[N+]([O-])C(C)N(O)C2(C)C)o1` (centres undefined), for which the Potency result is “inactive”.

For `CC(C)(C)C1CCC(=NNC(=O)CN(c2ccccc2)S(C)(=O)=O)CC1` (centres undefined), the Potency result was “inactive”. With `CCOc1ccc(S(=O)(=O)N(CC(=O)O)c2ccccc2)cc1`, the Potency result is “inactive”. As to `Cc1ccccc1C(=O)Nc1ccc2nc3n(c(=O)c2c1)CCC3`, the Potency result is “inactive”.

Turning to `O=C(CSCCO)Nc1cccc2ccccc12`, the Potency result was “inactive”. The same measure for `CCC/C(O)=C1\C(=O)CC(C)(C)CC1=Nc1ccc(OC)cc1OC`: “inactive”; for `Cn1c2ccccc2c2nnc(SC3CCOC3=O)nc21` (centres undefined): “inactive”. Turning to `O=C(CNC(=O)c1ccco1)Nc1ccc(S(=O)(=O)N2CCCC2)cc1`, the Potency entry is “inactive”. Take `Cc1cccc(NC(=O)NCc2ccc3c(c2)cc(C)n3C)c1`: the Potency entry was “inactive”. Regarding `CC(C)Cn1c(SCC(N)=O)nnc1-c1cccc(S(=O)(=O)N2CCOCC2)c1`, the Potency entry is “inactive”. For `COc1cc(/C=C/C(=O)OCC(=O)NC(=O)NCc2ccco2)ccc1OC(F)F`, the Potency result was “inactive”. The same measure for `CC1(C)CC(=O)C2=C(C1)Oc1ncn(CCCO)c(=N)c1C2c1ccccc1` (centres undefined): “inactive”; for `CNS(=O)(=O)c1cccc(C(=O)OCC(=O)c2cc(C)n(-c3ccc4c(c3)OCO4)c2C)c1`: “inactive”.

With `Cn1c(C(=O)N2CCN(Cc3ccc4c(c3)OCO4)CC2)cc2sccc21`, the Potency entry was “inactive”. For `Oc1c(Cl)cc(Cl)c(Cl)c1Cc1c(O)c(Cl)cc(Cl)c1Cl`, the Potency is 5.21 µM (active).

In the case of `CCCOc1ccc(/C=C2\SC(=S)N(CC3CCCO3)C2=O)cc1` (centres undefined), the Potency result was “inactive”. Consider `Cc1ccc(C=Nc2ccccc2C(N)=O)cc1`, for which the Potency result is “inactive”.

With `CCCCNC(=O)Nc1ccccc1C(=O)NCc1ccco1`, the Potency result was “inactive”.

Consider `CCCCCCCCCCC[N+](C)(C)CC/C=C1/c2ccccc2Sc2ccc(Cl)cc21`, for which the Potency was 9.27 µM (active). Regarding `CN(C)c1ccc(-c2ccccc2)nn1`, the Potency entry is “inactive”.

Take `CC(=O)c1ccc2c(c1)C1C=CCC1C(C(=O)O)N2` (centres undefined): the Potency was 11.7 µM (active).

Regarding `COC(=O)C1Sc2[nH]c(=O)sc2C(c2ccc(Cl)cc2)C1C(=O)OC` (centres undefined), the Potency result was “inactive”. Consider `COc1ccc(CC(=O)c2ccccc2C(=O)O)cc1`, for which the Potency entry is “inactive”. Take `Cc1ccc(O)c(CC(C)C)n1`: the Potency result is “inactive”.

Take `Cc1cc(C)n2cc(CSc3nnnn3-c3ccccc3C)nc2n1`: the Potency result was “inactive”. The entry for `COc1ccc(S(=O)(=O)N2CCCCC2)cc1NC(=O)Cc1c[nH]c2ccccc12` is “inactive”. For `N#Cc1c(NC(=O)CSc2ncnc3sccc23)oc(-c2ccco2)c1-c1ccco1`, the Potency was 13.1 µM (active). On to `Cc1ccc(CNC(=O)CCNS(=O)(=O)c2ccc(C)cc2)cc1`, for which the Potency result was “inactive”. As for `CN1CCN(CCCCOc2ccc(F)cc2)CC1`, the Potency entry is “inactive”. As to `Cc1ccccc1OCCn1nc(C(=O)O)c2ccccc2c1=O`, the Potency result is “inactive”.

Take `COc1ccc(OC)c(Nc2ccc(Nc3cc(OC)ccc3OC)nn2)c1`: the Potency result is “inactive”. The same measure for `CCCCNc1nc2ccccc2nc1NS(=O)(=O)c1cccs1`: “inactive”; for `O=C(COc1ccccc1)NCc1nnc(SCC(=O)Nc2nccs2)n1-c1ccccc1`: “inactive”; for `CCc1sc(/C=C(/C#N)C(N)=S)cc1[N+](=O)[O-]`: “inactive”. Regarding `Cc1cc(SCC(=O)NC2CCCCC2)nc2ccccc12`, the Potency entry was “inactive”. For `CCOC(=O)c1sc(NC(=O)Nc2ccccc2)cc1C`, the Potency entry was “inactive”. Turning to `CCN(CC)c1ccc2nc3ccccc3[n+](CC)c2c1`, the Potency entry was “inactive”. For `O=C(Nc1cccc(S(=O)(=O)NC2=NCCC2)c1)c1cc(-c2ccco2)nc2ccccc12`, the Potency is 16.5 µM (active). As to `COc1ccc(C(=O)Nc2ccc(N3CCCC3)cc2)cc1OC`, the Potency entry was “inactive”.
